{"source": "ChEMBL document CHEMBL4513216", "about": "“Probing the Open Global Health Chemical Diversity Library for Multistage-Active Starting Points for Next-Generation Antimalarials” (ACS Infect Dis, 2020)", "note": "Out of some 69,000 compounds screened, about 8,600 (12%) showed an effect of 50% or more. Only a selection was taken, and strong results are over-represented in it overall."}
{"tested_on": "Plasmodium berghei", "assay": "Screen against P. berghei liver stage (PbLuc), transformed with Luciferase, at 10uM", "assay_type": "functional, HepG2", "details": "tested at 10 uM", "units": {"INHIBITION": "%"}}
{"smiles": "CCSCc1nc(O)c2nnn(C3CCN(Cc4ccco4)CC3)c2n1", "INHIBITION": 32.5}
{"smiles": "COCc1ccc(C(=O)N2CC[C@H](O)[C@@H](n3ccnc3)CC2)cc1", "INHIBITION": -6.3}
{"smiles": "Cc1cc(C)c(CNC(=O)C(C)Oc2cccc(C#N)c2)c(=O)[nH]1", "note": "(stereo unspecified)", "INHIBITION": 36.4}
{"smiles": "Cc1cc(C)n(CC(=O)N2CCC(c3ccn4nccc4n3)CC2)n1", "INHIBITION": 19.5}
{"smiles": "O=S1(=O)NC(C2CCN(Cc3ccncc3)CC2)Nc2ccccc21", "note": "(stereo unspecified)", "INHIBITION": 1.5}
{"smiles": "OC1(CN2CCCC2)COCCN(c2nnc(-c3ccccc3)s2)C1", "note": "(stereo unspecified)", "INHIBITION": 26.6}
{"smiles": "CC1CN(c2ncnc3c2cnn3C)CCN1c1nccs1", "note": "(stereo unspecified)", "INHIBITION": 5.91}
{"smiles": "CN1CC(c2ccccc2)CC12CCN(C(=O)c1c(Cl)cnn1C)CC2", "note": "(stereo unspecified)", "INHIBITION": 55.1}
{"smiles": "CN(C)c1ccc2c(c1)CN(C(=O)c1cnccn1)C2c1cnco1", "note": "(stereo unspecified)", "INHIBITION": 31.9}
{"smiles": "Cn1cc(CN2CCOC(c3cccc(-c4cccc(F)c4)n3)C2)cn1", "note": "(stereo unspecified)", "INHIBITION": 23.9}
{"smiles": "COCC1CN(S(=O)(=O)Cc2ccccc2)Cc2c1cnn2C", "note": "(stereo unspecified)", "INHIBITION": 54.1}
{"smiles": "COCCN(Cc1ccoc1)C(=O)c1ccccc1OC", "INHIBITION": 28.4}
{"smiles": "COC(=O)c1ccc(OC)c(OC23CCCN(CC2)C3)c1", "note": "(stereo unspecified)", "INHIBITION": -9.76}
{"smiles": "CC(C)c1cc(=O)[nH]c(-n2nc(C3CC3)cc2N)n1", "INHIBITION": 97}
{"smiles": "CCn1nc(C)c2nc(C)nc(NCCc3ccccc3)c21", "INHIBITION": 46.4}
{"smiles": "CNC(=O)CC1CCN(C(=O)NCc2cn3c(C)cccc3n2)CC1", "INHIBITION": 45.2}
{"smiles": "Cc1ccc(N2CCC3(CCN(C(=O)c4ccnnc4)CC3)CC2)nn1", "INHIBITION": -6.21}
{"smiles": "CCCS(=O)(=O)N1CCC(NC(=O)c2ccc(Cl)s2)CC1", "INHIBITION": 21}
{"smiles": "CC(NC(=O)CCOc1cccc(F)c1)c1nnc2n1CCC2", "note": "(stereo unspecified)", "INHIBITION": 33.7}
{"smiles": "O=C(CC1CC1)N1CCC2(CC1)CN(c1ccsc1)C(=O)CO2", "INHIBITION": 38.1}
{"smiles": "Cc1cccc(C(Nc2nccc(C)n2)C2CC2)n1", "note": "(stereo unspecified)", "INHIBITION": 6.66}
{"smiles": "COc1ccc(F)c(-c2ncccc2C(=O)N2C[C@@H]3CC[C@H]2C3)c1", "INHIBITION": 39}
{"smiles": "CC1CN(CC(=O)NC2CCCC2)CCN1c1ccc2nncn2n1", "note": "(stereo unspecified)", "INHIBITION": 50.4}
{"smiles": "COc1ccc(-c2ccnc(C3CCNCC3)c2)cc1", "INHIBITION": 29.2}
{"smiles": "COc1ncccc1C(=O)N1CC[C@]2(C[C@@H](Oc3cccnc3)CO2)C1", "INHIBITION": 6.66}
{"smiles": "CCn1c(C)nnc1SCCNc1cc(COC)ncn1", "INHIBITION": 8.51}
{"smiles": "CCOc1ncccc1C(=O)N1CCCC1c1c(C)nn(C)c1Cl", "note": "(stereo unspecified)", "INHIBITION": -19.9}
{"smiles": "COCCN1CCC(NC(=O)Cn2cc(C)c3ccccc32)CC1", "INHIBITION": 17.4}
{"smiles": "CN(Cc1ccco1)C(=O)CN1CCCC1Cn1cncn1", "note": "(stereo unspecified)", "INHIBITION": -4.16}
{"smiles": "CCCC(=O)NCCc1cc(N2CCN(C(C)=O)CC2)nc(C2CC2)n1", "INHIBITION": 46}
{"smiles": "O=C(NCc1ccc2c(c1)OCO2)c1ccccc1C1CCNC1", "note": "(stereo unspecified)", "INHIBITION": 31}
{"smiles": "O=C1CCCN1CCCN1CCCC1Cn1cccn1", "note": "(stereo unspecified)", "INHIBITION": 24.6}
{"smiles": "c1cnn(CC2CN(Cc3csc(C4CCCCC4)n3)CCO2)c1", "note": "(stereo unspecified)", "INHIBITION": 64.8}
{"smiles": "Cc1cc(CN2CCN(CC(O)c3ccccc3)CC2)no1", "note": "(stereo unspecified)", "INHIBITION": 36.4}
{"smiles": "COCCNC(=O)CCc1c(C)nn(-c2nc(C)c(C)c(=O)[nH]2)c1C", "INHIBITION": -8.69}
{"smiles": "Cc1ncccc1NC(=O)[C@H]1C[C@@H]2CCN(Cc3nccs3)C[C@@H]2O1", "INHIBITION": 31.8}
{"smiles": "O=C1Nc2ccccc2C12CCCN(Cc1ccncc1)C2", "note": "(stereo unspecified)", "INHIBITION": 16.6}
{"smiles": "Cn1cc(-c2nnn3c2COC(CNCc2ccncc2)C3)cn1", "note": "(stereo unspecified)", "INHIBITION": 39.3}
{"smiles": "Cc1cc(C(=O)NS(=O)(=O)Cc2ccon2)c(C)o1", "INHIBITION": 44.2}
{"smiles": "O=C(CSc1ccccn1)N1C[C@@H]2CC[C@H]1CN(Cc1cscn1)C2", "INHIBITION": -38.9}
{"smiles": "CC1CCN(CCCNS(=O)(=O)c2cc(F)cc(F)c2)CC1", "INHIBITION": 51.4}
{"smiles": "CN(C)C(=O)Cn1c2c(ccc1=O)CC(NCc1cccnc1)CC2", "note": "(stereo unspecified)", "INHIBITION": 57.1}
{"smiles": "CN(CC(O)C1CC1)C(=O)Nc1cc(F)cc(Br)c1", "note": "(stereo unspecified)", "INHIBITION": -54.5}
{"smiles": "Cc1ccc(S(=O)(=O)N2CCC(Cn3cc(C(C)(C)N)nn3)CC2)s1", "INHIBITION": 61.8}
{"smiles": "Cc1ccc(C(=O)N2CCCC3(CCCC(=O)N3C)C2)cc1F", "note": "(stereo unspecified)", "INHIBITION": 15.7}
{"smiles": "CCc1ccc(-n2nnc(C(=O)O)c2-c2ccccn2)cc1", "INHIBITION": 9.84}
{"smiles": "CCc1cnc(CN(C)C2CCN(CC(=O)Nc3nccs3)C2)o1", "note": "(stereo unspecified)", "INHIBITION": 52.3}
{"smiles": "Cc1nc(CNCC2Cn3nncc3CO2)cs1", "note": "(stereo unspecified)", "INHIBITION": 5.89}
{"smiles": "NC(=O)N1C[C@H](NC(=O)c2cscn2)[C@@H]2OCCC[C@@H]21", "INHIBITION": 60.2}
{"smiles": "CC(C)[C@H]1CN(c2ccncc2)C[C@@H]1NC(=O)C1(C#N)CCOCC1", "INHIBITION": 10.9}
{"smiles": "O=C(Cn1nnn(-c2cccs2)c1=O)N(CC1CCOC1)C1CC1", "note": "(stereo unspecified)", "INHIBITION": 51.7}
